This is an account of results in the supplement of paper PMC7156485.

± gives the standard deviation of the averaged measurements.
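Also: TDF denotes transformed human dermal fibroblasts of mesenchymal origin.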

The test system of the test is HCC1569. In words: cell number relative to DMSO (% of DMSO); higher = more cells (less growth inhibition / toxicity). The note with it: concentration: 10 µM; 24 h. Summed up: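 Treatment: HCC1569 and TDF cells, 800 per well in 384-well plates with RPMI and 10% FBS, were given compounds at 10 µM for 24 h at 37 °C, in triplicate. Readout: after 3.7% formaldehyde fixation, cells were stained with a rabbit anti-H1.0 antibody, an AlexaFluor 647 secondary and DAPI. Reported values are H1.0 nuclear intensity or cell number as percent of the plate control, taken as the median of replicates, with positional smoothing for HCC1569.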
As to `O=C1Cc2c([nH]c3ccc([N+](=O)[O-])cc23)-c2ccccc2N1` [Alsterpaullone], the cell number stood at 82.4 ± 33.

In the case of `O=C1c2ccccc2-c2n[nH]c3cccc1c23`, the cell number worked out at 93.2.

As to `CC1COc2c(N3CCN(C)CC3)c(F)cc3c(=O)c(C(=O)O)cn1c23` (stereo unspecified) [Ofloxacin], the cell number was 101.5 ± 0.68.

Turning to `CCCCCCCCCCCCCCCC(=O)OCC=C(C)C=CC=C(C)C=CC1=C(C)CCCC1(C)C` [Retinyl palmitate], the cell number was determined as 101.

`CCOC(=O)OC(C)OC1=C(C(=O)Nc2ccccn2)N(C)S(=O)(=O)c2ccccc21` (stereo unspecified) [Ampiroxicam] gave a cell number of 105.

`Nc1cc(=O)nc(N)[nH]1` [2,6-Diamino-4-pyrimidinone] gave a cell number of 99.3.

`CS(=O)(=O)O.O=C1Nc2ccc(-c3cccnc3)cc2C1=Cc1ccc[nH]1` [JAK3 Inhibitor VI] came in with a cell number of 73.

In turn, `COc1cc(CC(=O)O)ccc1O` [4-Hydroxy-3-methoxyphenylacetic acid] yielded a cell number of 105.

In the case of `Cl.Cl.Fc1ccc(C(c2ccc(F)cc2)N2CCN(CC=Cc3ccccc3)CC2)cc1` [Flunarizine.2HCl], the cell number turned out to be 97.6.

Compound `O=c1cc(-c2ccc(O)c(O)c2)oc2cc(O)cc(O)c12` [Luteolin] had a cell number of 74.6 ± 15.

As for `COC1C(OC(N)=O)C(O)C(Oc2ccc3c(O)c(NC(=O)c4ccc(O)c(CC=C(C)C)c4)c(=O)oc3c2C)OC1(C)C.[Na+]` (stereo unspecified) [Novobiocin.Na], the cell number came to 103.

In turn, `CC1CCc2c(N3CCC(O)CC3)c(F)cc3c(=O)c(C(=O)O)cn1c23` (stereo unspecified) [Nadifloxacin] returned a cell number of 107.

Compound `C[N+]1(CCCCC[N+]2(C)CCCC2)CCCC1.O=C([O-])C(O)C(O)C(=O)O.O=C([O-])C(O)C(O)C(=O)O` [Pentolinium di[L(+)-tartrate]] came in with a cell number of 103.

For the compound `O=C(Nc1cccc(C(=O)Nc2ccc(S(=O)(=O)[O-])c3cc(S(=O)(=O)[O-])cc(S(=O)(=O)[O-])c23)c1)Nc1cccc(C(=O)Nc2ccc(S(=O)(=O)[O-])c3cc(S(=O)(=O)[O-])cc(S(=O)(=O)[O-])c23)c1.[Na+].[Na+].[Na+].[Na+].[Na+].[Na+]`, the cell number is 102.

As for `CSc1nc(-c2ccnc(NC(C)c3ccccc3)c2)c(-c2ccc(F)cc2)[nH]1` (stereo unspecified) [p38 MAP Kinase Inhibitor III], the cell number amounted to 94.8.

`CCC1=C(C)CN(C(=O)NCCc2ccc(S(=O)(=O)NC(=O)NC3CCC(C)CC3)cc2)C1=O` (stereo unspecified) [Glimepiride] had a cell number of 102.

The compound `CN1CCN(c2c(F)cc3c(=O)c(C(=O)O)cn(CCF)c3c2F)CC1` [Fleroxacin] had a cell number of 101.

With `CC(C)CC(NC(=O)C1OC1C(=O)O)C(=O)NCCCCN=C(N)N` (stereo unspecified), the cell number worked out at 99.92 ± 0.64.

As to `Cl.NCC1OC(C23CC4CC(CC(C4)C2)C3)Cc2c1ccc(O)c2O` (stereo unspecified), the cell number turned out to be 73.5.

`CC[C@H](C(=O)Nc1ccccc1N1CCCC1)c1ccccc1` [(2S)-2-Phenyl-N-[2-(1-pyrrolidinyl)phenyl]butanamide] returned a cell number of 101.

Regarding `Cc1cccc(-c2[nH]ncc2-c2ccc3ncccc3n2)n1`, the cell number was determined as 96.6.

The compound `Brc1c(NC2=NCCN2)ccc2nccnc12` came in with a cell number of 103.

`CN(C)CCC(CSc1ccccc1)Nc1ccc(S(=O)(=O)NC(=O)c2ccc(N3CCN(Cc4ccccc4-c4ccc(Cl)cc4)CC3)cc2)cc1[N+](=O)[O-]` (stereo unspecified) had a cell number of 30.5.

In the case of `CCC=CCC=CCC=CCC=CC=CC(O)CCCC(=O)O` (racemic), the cell number was 106.

For the compound `CCCCCC(O)C=CC1C(O)CC2OC(=CCCCC(=O)[O-])CC21.[Na+]` (stereo unspecified) [Prostaglandin I2 Na], the cell number was found to be 101.

Compound `O=C(c1cc2cc(O)ccc2[nH]1)c1cc2cc(O)ccc2[nH]1` [Flt-3 Inhibitor II] showed a cell number of 67.1.

On to `Cc1nc2c([nH]1)c(=O)n(C)c(=O)n2Cc1ccco1` [Furafylline], for which the cell number was 103 ± 5.7.

On to `CC(C)NCC(O)COc1ccc(CCOCC2CC2)cc1.Cl` (stereo unspecified) [Betaxolol hydrochloride], for which the cell number came to 102.

`CN(CCOc1ccc(CC2SC(=O)NC2=O)cc1)c1ccccn1.O=C(O)C=CC(=O)O` (stereo unspecified) [Rosiglitazone maleate] registered a cell number of 103.

`CC(=O)CCCCn1c(=O)c2c(ncn2C)n(C)c1=O` [Pentoxifylline] returned a cell number of 103 ± 4.1.

`CC(=O)OCC(CCn1cnc2cnc(N)nc21)COC(C)=O` [Famciclovir] had a cell number of 103.
